Assay results as given in PubChem BioAssay AID1159580 (chemical genetic matrix, 2015).
Values joined by “and” are separate entries in the source; they are usually repeats but may differ in a detail not shown here. Equal values may be shown once. The campaign covered roughly 5,500 compounds. About 2,000 (36%) were called active. About 18% were inconclusive and are not listed. Rule as the data show it: active = normalized growth mostly below about 0.91 (no sharp cut-off); inconclusive = no clear call, values can overlap the other calls; inactive = mostly above about 0.92. The list shows a part of the results.

Assay: chemical genetic growth profiling, strain panel (AID 1159580);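 also: tested at 20 µM; growth read once vehicle control cultures reached saturation at 30 °C; 1 = growth at the plate median or of vehicle wells; lower values mean less growth of the strain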
Conditions: growth OD

Measured: normalized growth

COc1ccc2[nH]cc(CCNC(C)=O)c2c1
inactive: S. cerevisiae deletion strains, locus YJR075W, strain HOC1, hits give low values 1.07 | S. cerevisiae deletion strains, locus YKL009W, strain mrt4, hits give low values 1.01 | S. cerevisiae deletion strains, locus YKL068W, hits give low values 1.01 | S. cerevisiae deletion strains, locus YKL085W, strain MDH1 (second series), hits give low values 1.01 | S. cerevisiae deletion strains, locus YKL085W, strain MDH1, hits give low values 1.01 | S. cerevisiae deletion strains, locus YKL160W, strain elf1, hits give low values 0.979 | S. cerevisiae deletion strains, locus YKL190W, strain CNB1, hits give low values 1 | S. cerevisiae deletion strains, locus YKR001C, strain vps1, hits give low values 1.03 | S. cerevisiae deletion strains, locus YKR026C, strain gcn3, hits give low values 0.97 | S. cerevisiae deletion strains, locus YKR091W, strain srl3, hits give low values 0.969 | S. cerevisiae deletion strains, locus YLL001W, strain dnm1, hits give low values 0.971 | S. cerevisiae deletion strains, locus YLL026W, hits give low values 0.979 | S. cerevisiae deletion strains, locus YLL041C, strain sdh2, hits give low values 0.977 | S. cerevisiae deletion strains, locus YLR027C, strain aat2, hits give low values 0.975 | S. cerevisiae deletion strains, locus YLR039C, strain RIC1, hits give low values 1.04 | S. cerevisiae deletion strains, locus YLR058C, strain SHM2, hits give low values 1.01 | S. cerevisiae deletion strains, locus YLR102C, strain apc9, hits give low values 1.03 | S. cerevisiae deletion strains, locus YLR113W, strain HOG1, hits give low values 1 | S. cerevisiae deletion strains, locus YLR221C, strain rsa3, hits give low values 0.969 | S. cerevisiae deletion strains, locus YLR258W, strain gsy2, hits give low values 0.973 | S. cerevisiae deletion strains, locus YLR262C, strain YPT6 (second series), hits give low values 0.987 | S. cerevisiae deletion strains, locus YLR262C, strain YPT6, hits give low values 1.02 | S. cerevisiae deletion strains, locus YLR268W, strain sec22, hits give low values 1.03 | S. cerevisiae deletion strains, locus YLR320W, strain mms22, hits give low values 0.955 | S. cerevisiae deletion strains, locus YLR330W, strain CHS5, hits give low values 1.01 | S. cerevisiae deletion strains, locus YLR342W, strain FKS1 (second series), hits give low values 1.01 | S. cerevisiae deletion strains, locus YLR342W, strain FKS1, hits give low values 0.983 | S. cerevisiae deletion strains, locus YLR357W, strain rsc2, hits give low values 0.93 | S. cerevisiae deletion strains, locus YLR370C, strain arc18, hits give low values 0.974 | S. cerevisiae deletion strains, locus YLR371W, strain rom2, hits give low values 1.02 | S. cerevisiae deletion strains, locus YLR384C, strain iki3, hits give low values 0.951 | S. cerevisiae deletion strains, locus YLR418C, strain cdc73, hits give low values 1.05 | S. cerevisiae deletion strains, locus YML016C, strain PPZ1, hits give low values 1.01 | S. cerevisiae deletion strains, locus YML032C, strain rad52, hits give low values 1.03 | S. cerevisiae deletion strains, locus YML120C, strain ndi1, hits give low values 0.982 | S. cerevisiae deletion strains, locus YML124C, strain tub3, hits give low values 1.02 | S. cerevisiae deletion strains, locus YMR058W, strain fet3, hits give low values 0.974 | S. cerevisiae deletion strains, locus YMR078C, strain ctf18, hits give low values 1.03 | S. cerevisiae deletion strains, locus YMR125W, strain sto1, hits give low values 0.956 | S. cerevisiae deletion strains, locus YMR129W, hits give low values 0.977 | S. cerevisiae deletion strains, locus YMR205C, strain PFK2, hits give low values 0.979 | S. cerevisiae deletion strains, locus YMR223W, strain ubp8, hits give low values 1.03 | S. cerevisiae deletion strains, locus YMR231W, strain pep5, hits give low values 0.957 | S. cerevisiae deletion strains, locus YMR263W, strain SAP30, hits give low values 1.01 | S. cerevisiae deletion strains, locus YMR307W, strain GAS1, hits give low values 1.05 and 0.978 | S. cerevisiae deletion strains, locus YNL067W, strain RPL9B, hits give low values 1.01 | S. cerevisiae deletion strains, locus YNL071W, strain lat1, hits give low values 0.975 | S. cerevisiae deletion strains, locus YNL128W, strain TEP1, hits give low values 1.02 | S. cerevisiae deletion strains, locus YNL153C, strain GIM3, hits give low values 1.01 | S. cerevisiae deletion strains, locus YNL175C, strain NOP13, hits give low values 1.02 | S. cerevisiae deletion strains, locus YNL183C, strain NPR1, hits give low values 0.942 | S. cerevisiae deletion strains, locus YNL197C, strain WHI3, hits give low values 1.01 | S. cerevisiae deletion strains, locus YNL209W, strain ssb2, hits give low values 0.971 | S. cerevisiae deletion strains, locus YNL224C, strain SQS1, hits give low values 1 | S. cerevisiae deletion strains, locus YNL233W, strain BNI4, hits give low values 1.02 | S. cerevisiae deletion strains, locus YNL248C, strain rpa49, hits give low values 0.968 | S. cerevisiae deletion strains, locus YNL250W, strain rad50, hits give low values 1.04 | S. cerevisiae deletion strains, locus YNL271C, strain bni1, hits give low values 1.05 | S. cerevisiae deletion strains, locus YNL298W, strain CLA4, hits give low values 1.03 | S. cerevisiae deletion strains, locus YNL307C, strain MCK1, hits give low values 1.04 | S. cerevisiae deletion strains, locus YNL322C, strain KRE1 (second series), hits give low values 0.968 | S. cerevisiae deletion strains, locus YNL322C, strain KRE1, hits give low values 1 | S. cerevisiae deletion strains, locus YNR049C, strain mso1, hits give low values 0.972 | S. cerevisiae deletion strains, locus YNR052C, strain pop2, hits give low values 1.03 | S. cerevisiae deletion strains, locus YOL006C, strain TOP1, hits give low values 1.07 | S. cerevisiae deletion strains, locus YOL012C, strain htz1 1.19 | S. cerevisiae deletion strains, locus YOL147C, strain pex11, hits give low values 1.02 | S. cerevisiae deletion strains, locus YOR001W, strain rrp6, hits give low values 0.988 | S. cerevisiae deletion strains, locus YOR061W, strain CKA2, hits give low values 1.01 | S. cerevisiae deletion strains, locus YOR069W, strain VPS5, hits give low values 0.997 | S. cerevisiae deletion strains, locus YOR070C, strain gyp1, hits give low values 0.988 | S. cerevisiae deletion strains, locus YOR080W, strain dia2, hits give low values 0.972 | S. cerevisiae deletion strains, locus YOR083W, strain WHI5 (second series), hits give low values 1.01 | S. cerevisiae deletion strains, locus YOR083W, strain WHI5, hits give low values 0.98 | S. cerevisiae deletion strains, locus YOR106W, strain vam3, hits give low values 0.982 | S. cerevisiae deletion strains, locus YOR136W, strain idh2, hits give low values 1.04 | S. cerevisiae deletion strains, locus YOR144C, strain elg1, hits give low values 1.02 | S. cerevisiae deletion strains, locus YOR184W, strain ser1, hits give low values 1.04 | S. cerevisiae deletion strains, locus YOR231W, strain MKK1, hits give low values 1.02 | S. cerevisiae deletion strains, locus YOR265W, strain rbl2, hits give low values 0.984 | S. cerevisiae deletion strains, locus YOR270C, strain vph1, hits give low values 0.966 | S. cerevisiae deletion strains, locus YOR290C, strain snf2, hits give low values 0.972 | S. cerevisiae deletion strains, locus YOR316C, strain cot1, hits give low values 1.03 | S. cerevisiae deletion strains, locus YPL051W, strain arl3, hits give low values 0.967 | S. cerevisiae deletion strains, locus YPL055C, strain LGE1, hits give low values 1.04 | S. cerevisiae deletion strains, locus YPL078C, strain atp4, hits give low values 0.977 | S. cerevisiae deletion strains, locus YPL106C, strain sse1, hits give low values 0.978 | S. cerevisiae deletion strains, locus YPL240C, strain hsp82, hits give low values 0.977 | S. cerevisiae deletion strains, locus YPL241C, strain CIN2, hits give low values 1 | S. cerevisiae deletion strains, locus YPL256C, strain CLN2, hits give low values 1.01 | S. cerevisiae deletion strains, locus YPR119W, strain clb2, hits give low values 1.02 | S. cerevisiae deletion strains, locus YPR141C, strain kar3, hits give low values 1.03 | S. cerevisiae deletion strains, locus YPR163C, strain tif3, hits give low values 1.02 | S. cerevisiae deletion strains, locus YPR167C, strain met16, hits give low values 1.03 | S. cerevisiae deletion strains, strain wtn01, hits give low values 1.02 | S. cerevisiae strains, strain wild type, hits give low values 1.01
